# Screening data deposited in PubChem BioAssay by National Center for Advancing Translational Sciences (NCATS).
# MCF10A rerep: DNA re-replication induction in MCF 10a cells; MCF 10A DNA re-replication, Hoechst nuclear intensity, 48 h; Potency, µM (doses to about 46.1 µM), for inactives: at the top dose activity, positive = re-replication, actives largely listed as activators; hit rate 2.9% among 350,000; AID 624296; note: potency is the fitted concentration of half-maximal effect; % of control where 0% means no effect; nearly all actives have a fitted effect of over 50% in size
# SW480 rerep: DNA re-replication induction in SW480 cells; SW480 DNA re-replication, Hoechst DNA content imaging, 48 h; Potency, µM (series often up to 46.1 µM), for inactives: at the highest dose re-replication activation, hits mostly activators; hit rate 1.8% among 340,000; AID 624297; note: potency is the fitted concentration of half-maximal effect; % of control where 0% means no effect; nearly all actives have a fitted effect of over 55% in size
#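 250 cells/well; 23 nL cpd via pin tool; 48 hr, 37 C, 5% CO2; Hoechst 40 min; imager read of total nuclear intensity, ex 405/em 500-530 nm.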
# KB-3-1 tox: KB-3-1 parental cell cytotoxicity; Potency, µM (highest dose often 46.1 µM), most hits filed as cytotoxic; hit rate 1.4% among 400,000; KB-3-1 viability, CellTiter-Glo ATP luminescence, 72 h; note: potency is the fitted concentration of half-maximal effect; % is set by controls: 0 for no effect and ±100 for the full control effect; nearly all actives have a fitted effect of over 60% in size
#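 Luminescent ATP read-out (CellTiter-Glo) measures survival of drug-naive KB-3-1 cells after 72 h compound exposure at 37 °C. Titration series was screened from lowest to highest concentration, with DMSO vehicle plates as background controls.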
# Giardia kill: kills Giardia lamblia. Giardia lamblia trophozoite viability. hit rate 0.15% among 340,000. AID 540267. activity change, % at 7.66 µM, hits read low; in the data active = activity change below about -80%; inconclusive = between about -30% and that limit;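 note: parasites exposed to compound for two days anaerobically before the ATP read; % is set by controls: 0 for no effect and ±100 for the full control effect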
#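 Luminescence from cellular ATP indicates surviving trophozoites (100 cells/well) following 48 hrs anaerobic compound treatment at 37 deg C; signal develops 15-30 min at room temperature.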
# KB-V1 cytotox: KB-V1 MDR subline cytotoxicity | KB-V1 MDR cells viability, CellTiter-Glo, 72 h | Potency, µM (top dose mostly 46.1 µM), actives largely listed as cytotoxic | hit rate 3.4% among 400,000 | AID 1347076; note: potency is the fitted concentration of half-maximal effect; % is set by controls: 0 for no effect and ±100 for the full control effect; nearly all actives have a fitted effect of over 60% in size
#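 qHTS viability screen in drug-selected KB-V1 MDR cells: 72 h compound treatment at 37 degrees C, ATP luminescence end point.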
# ASM inhibitor: inhibitors of human secretory acid sphingomyelinase; placental ASM, HMU-PC fluorogenic substrate, 60 min; P17405; hit rate 0.006% among 340,000; Potency, µM (top dose mostly 57.5 µM), for the others: at the top dose activity change, negative = inhibition, hits mostly inhibitors; AID 504937; note: potency is the fitted concentration of half-maximal effect
# Target sequence (P17405 47-631 limits assumed): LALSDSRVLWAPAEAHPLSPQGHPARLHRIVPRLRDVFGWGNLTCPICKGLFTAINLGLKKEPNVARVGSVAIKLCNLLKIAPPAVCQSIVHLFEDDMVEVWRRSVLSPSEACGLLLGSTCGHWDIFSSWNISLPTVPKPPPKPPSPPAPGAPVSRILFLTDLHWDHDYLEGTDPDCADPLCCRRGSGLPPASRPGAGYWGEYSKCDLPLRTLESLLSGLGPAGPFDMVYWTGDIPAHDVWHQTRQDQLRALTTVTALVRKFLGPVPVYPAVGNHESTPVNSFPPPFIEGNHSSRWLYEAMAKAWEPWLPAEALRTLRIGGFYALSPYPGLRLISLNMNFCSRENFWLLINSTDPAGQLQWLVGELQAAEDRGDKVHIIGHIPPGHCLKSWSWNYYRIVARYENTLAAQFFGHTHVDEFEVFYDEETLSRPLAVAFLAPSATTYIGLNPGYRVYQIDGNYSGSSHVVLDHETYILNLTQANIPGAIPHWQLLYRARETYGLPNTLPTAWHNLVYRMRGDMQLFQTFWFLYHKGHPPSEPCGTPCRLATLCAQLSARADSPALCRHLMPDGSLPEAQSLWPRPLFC
#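 qHTS format. ASM enzyme prepared from human placenta hydrolyses the fluorogenic substrate HMU-PC0 (9 uM final) over 60 min at 37 °C after a 10 min compound preincubation.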
# Active calls of the source: *; i = inactive; ? = inconclusive; . = not tested or not shown; [ ] = remark or other dose. Only some compounds are listed: those with a hit (about 6.9% of all), similar ones and a draw of the others. Unless noted, calls come from the whole dose curve; as a rule, active = well fitted curve in the direction sought with a large enough effect; inconclusive = small, poorly fitted or top-dose-only effect, or another doubt; inactive = no such curve, though single readings can be large; an effect the other way counts as inactive or inconclusive.
SMILES,MCF10A rerep,SW480 rerep,KB-3-1 tox,Giardia kill,KB-V1 cytotox,ASM inhibitor
CC(C)CC(=O)Nc1c2c(nn1-c1cccc(Cl)c1)CS(=O)(=O)C2,14.1%,5.8%,i,-3.7,i,-6.9%
COc1ccc(OC)c(NC(=O)CC2SC(=Nc3ccc(F)cc3)N(CCC3=CCCCC3)C2=O)c1 (configuration not stated),?,18.7%,i,10.3,?,-8.9%
Cc1ccc(O)c(C(=O)c2cc(C(=O)NCCc3ccccc3)c(=O)n(CCc3ccccc3)c2)c1,?,?,i,-6.5,i,-7.6%
NC(=O)c1ccccc1NC(=O)CC12CC3CC(CC(Br)(C3)C1)C2,-3.5%,-34.2%,i,-14.0,i,1.0%
CCOCCCNC(=S)N(Cc1ccccc1)Cc1nc2ccccc2c(=O)[nH]1,6.3%,1.5%,i,-3.7,i,4.0%
Cc1nnc(SCC(=O)N2CCC(c3noc4ccc(F)cc34)CC2)s1,?,-2.1%,i,3.0,?,-2.2%
OC[C@@H]1[C@@H](c2ccccc2)C(c2ccccc2)=NN1c1ccccc1,?,?,i,-5.1,i,i
C=C1C=C(C(F)F)n2ncc(C(=O)NCc3ccc(Cl)cc3Cl)c2N1,.,.,i,.,i,.
CC(=O)OCC(=O)[C@@]12OC(C)(C)O[C@@H]1C[C@H]1[C@H]3C[C@H](F)C4=CC(=O)C=C[C@@]4(C)[C@]3(F)[C@H](O)C[C@@]12C,-2.9%[20.6 µM],4.6%[20.6 µM],.,.,.,.
COc1cccc(C(=O)C(=O)c2cccc(OC)c2OC)c1OC,1.0%,-7.2%,i,-3.6,i,-1.6%
CCN1C(=O)c2cccc3c(N)ccc(c23)C1=O,5.0%,4.5%,i,0.4,i,-8.9%
N#Cc1nnn2c1nc(N)c1c(F)cccc12,5.0%,-1.6%,?,11.0,2.91µM*,12.7%
CCN=C1S/C(=C\c2ccc(N3CCOCC3)cc2C)C(=O)N1CC,?,?,6.51µM*,-23.3,?,3.3%
O=C(COc1ccccc1Cl)Nc1ccc(N2CCCC2)cc1,?,16.4µM*,i,-5.2,i,-5.2%
N#Cc1c(NC(=O)/C=C/c2ccco2)sc2c1CCCC2,?,?,0.411µM*,5.9,1.03µM*,-1.1%
N#Cc1c(N)[nH]c2ccc(Sc3ccccc3)cc12,0.92µM*,4.11µM*,2.31µM*,0.5,3.26µM*,-11.8%
CC(=O)Nc1cccc(C(=O)OCC(=O)NC(=O)C2CCCCC2)c1,.,.,i,8.2,i,.
CC[C@H](Cc1c(I)cc(I)c(N)c1I)C(=O)O,-0.9%[20.6 µM],-4.7%[20.6 µM],.,.,.,.
COc1ccc(-c2csc3nc(-c4ccccc4OC)oc(=O)c23)cc1,20.6µM*,16.4µM*,i,4.8,i,-1.6%
Cc1cc(C(=O)Nc2sc3c(c2C#N)CCC3)no1,8.2µM*,?,?,-4.8,16.4µM*,-2.3%
COc1ccc(CC(=O)Nc2cccc(-c3nnc(-c4ccc(C)cc4)o3)c2)cc1OC,?,-2.4%,i,-14.0,4.11µM*,-12.1%
Cn1cc([N+](=O)[O-])c(C(=O)Nc2sc3c(c2C#N)CCC3)n1,3.66µM*,?,?,?,?,-3.5%
Cc1ccc(S(=O)(=O)N2CCN(c3nc(-c4cccs4)nc4nc[nH]c34)CC2)cc1,.,.,.,7.6,.,.
CCS(=O)(=O)NCCc1cc2cc(C)c(C)cc2[nH]c1=O,-1.1%,-0.3%,i,10.7,i,-1.4%
Cc1onc(-c2c(F)cccc2Cl)c1C(=O)NC(=S)NC1CCS(=O)(=O)C1 (configuration not stated),16.9%,0.2%,i,1.5,23.1µM*,3.6%
SMILES,MCF10A rerep,SW480 rerep,KB-3-1 tox,Giardia kill,KB-V1 cytotox,ASM inhibitor
COc1ccc(/C=C2\SC(=O)N(CC(=O)Nc3cccnc3)C2=O)cc1OC,12.1%,?,i,-2.1,i,14.1%
Cc1cc2nc(-c3ccc(SCc4ccccn4)nc3)[nH]c2cc1C,?,?,i,-6.3,16.4µM*,27.2%
O=S(=O)(c1ccc(Cl)cc1)c1snnc1-c1ccccc1,?,?,5.8µM*,-13.4,?,-3.1%
CCN[C@@H]1C[C@H](N)[C@H](O[C@H]2OC(CN)=CC[C@H]2N)[C@@H](O)[C@H]1O[C@H]1OC[C@@](C)(O)[C@@H](NC)[C@@H]1O,-4.3%,-3.5%,.,.,.,.
CC(C)Cc1cc(C(=O)Nc2sc3c(c2C#N)CCCC3)no1,19.4%,-1.6%,i,-0.9,i,-3.8%
CCOC(=O)c1c(-c2ccccc2)oc2ccc(NS(=O)(=O)c3ccc(C(C)C)cc3)cc12,.,.,i,.,i,.
O=C(NC(=S)N1CCOCC1)c1cn(-c2ccccc2)nc1-c1ccccc1,9.0%,-27.6%,i,-29.6,5.8µM*,1.9%
O=C(NCc1ccccc1)C(c1ccccc1)N(Cc1cccs1)C(=O)c1cnccn1 (configuration not stated),?,11.2%,i,-15.8,23.1µM*,5.7%
CC1CCCN(S(=O)(=O)c2ccc(C(=O)Nc3nnc(-c4ccco4)o3)cc2)C1 (configuration not stated),20.1%,?,?,1.9,7.31µM*,.
O=C(NCc1ccccn1)C1CCCN(S(=O)(=O)c2cc(Cl)ccc2Cl)C1 (configuration not stated),0.731µM*,?,?,-83.2*,0.731µM*,-0.2%
CCOC(=O)c1cnc2ccc(OCC)cc2c1N1CCN(C)CC1,8.7%,-2.3%,i,-14.7,i,-1.9%
O=C(COC(=O)c1cccc(S(=O)(=O)NCc2ccccc2)c1)c1ccccc1,4.1%,-2.6%,i,-5.2,i,.
CCOC(=O)c1cnc(-n2nc(C)cc2C)nc1NC1CCCCC1,20.6µM*,?,?,5.9,8.2µM*,-7.5%
CCc1ccccc1NC(=O)CSc1nnc(-c2cc(OC)c(OC)c(OC)c2)o1,.,.,i,.,i,.
Cc1ccc(C)c(NC(=S)NNC(=O)c2cc3c(s2)CCC(C)C3)c1 (configuration not stated),?,-2.4%,i,1.1,i,1.2%
Cc1nc(N2N=C(c3ccc(Cl)cc3)CC2c2ccco2)sc1C(=O)N(C)C (configuration not stated),23.1µM*,18.4µM*,i,-8.7,?,i
COc1ccc(/C=C2\Sc3ccc(C(=O)N4CCN(Cc5ccccc5)CC4)cc3N(C)C2=O)cc1OC,20.6µM*,?,i,23.6,i,-8.5%
Cc1[nH]n(C)c(=O)c1C(=O)c1c(-c2ccccc2Cl)noc1C,25.9µM*,?,i,16.8,i,-0.2%
Clc1ccc2c(ccc[n+]2CCC2CCCCC2)c1,.,.,i,.,i,.
C=C1C(=O)[C@]23C[C@H]1CCC2[C@]1(C)CCC[C@@](C)(C(=O)O)C1C[C@@H]3O (some centres not stated),.,.,8.2µM*,.,?,.
COc1ccccc1CNC(=O)c1ccc(N2CCCC2)c(NC(=O)NCCC(C)C)c1,.,.,i,.,i,.
